In PubChem BioAssay (NCATS):
“And” between values parts separate entries of the source, which are not always exact repeats. Identical values can stand only once. Inconclusive results are not listed. Unmarked numbers belong to inactive results. The source made the active and inactive calls. The call rests on the fitted dose curve; in most records, active means well fitted inhibition curve with a large enough effect; inconclusive means small, poorly fitted or top-dose-only effect; inactive means flat fitted curve, though single readings scatter.

system: HEK293; assay: Cytotoxic Profiling of Annotated Libraries Using Quantitative High-Throughput Screening (AID 1296008); settings: Five cell lines viability, CellTiter-Glo ATP luminescence, 48-72 h; max response: stronger effect = lower value; further: nearly all actives have a fitted effect of over 60% in size
Description: Cell-based phenotypic screening is a commonly used approach to discover biological pathways, novel drug targets, chemical probes and high-quality hit-to-lead molecules. Many hits identified from high-throughput screening campaign are ruled out through a series of follow-up potency, selectivity/specificity, and cytotoxicity assays. Prioritization of molecules with little or no cytotoxicity for a more in-depth downstream evaluation influence the future direction of projects, so cytotoxicity profiling of the screening libraries at early stage is essential for increasing the likelihood of candidate success. […] For the annotated library, we also examined the primary targets and mechanistic pathways regularly associated with cell death. To our knowledge, this is the first study to use high-throughput screening to profile large libraries for cytotoxicity assessment in both normal and cancer cell lines. In summary, the results generated here constitutes a valuable resource for the scientific community and provides insight on identifying cytotoxic compounds with particular mechanisms of action, and prioritizing compounds with suitable cytotoxicity profile for further evaluation.
A pintool (Kalypsys) was used to transfer 23 nL of compound solution to the 1536-well assay plates. After 48 or 72 hr incubation at 37 degree Celsius, 5% CO2 and 95% humidity, 2.5 uL of CellTiter-Glo (Promega) was dispensed into each well using a dispenser (Aspect Automation, St. Paul, MN) with solenoid valves (Lee Valves, Westbrook CT). Plates were left at room temperature for 10 min before imaging the ATP-coupled luminescence using a ViewLux microplate imager (PerkinElmer, Waltham, MA).
On the % scale 0 is the no-effect control and ±100 the full control effect; potency means the concentration at half of the fitted maximal effect.

| SMILES | max response | outcome | Potency |
| --- | --- | --- | --- |
| c1ccc(CN2CCNCC2)cc1 | -21.3% |  |  |
| CCOC(=O)CC(SP(=S)(OC)OC)C(=O)OCC (stereo not given) |  | inactive |  |
| CN(C)CCc1c[nH]c2cccc(OP(=O)(O)O)c12 | -1.43% |  |  |
| COc1cc(OC)c(OC)cc1C=O | -6.96% | inactive |  |
| CC(C)(C)NCC(O)c1cc(Cl)c(N)c(C(F)(F)F)c1 (stereo not given) |  | inactive |  |
| Oc1ccc(Cl)cc1 |  | inactive |  |
| [N-]=[N+]=CC(=O)OC[C@H](N)C(=O)O | 4.4% |  |  |
| CCC1(CC)C(=O)C=CNC1=O | 4.85% |  |  |
| CC(C)C[C@H](CN)CC(=O)O | 2.24% |  |  |
| Cc1ncsc1CCCl | -8.24% |  |  |
| COP(=S)(OC)Oc1ccc(SC)c(C)c1 | -0.0428% |  |  |
| Clc1cccc(SC2CCNCC2)n1 | 1.87% |  |  |
| c1ccc2c(c1)sc1ccccc12 | 0.977% |  |  |
| CC(C(=O)c1ccccc1)N(C)C (stereo not given) | -1.39% |  |  |
| C[C@]12CC[C@@H]3c4ccc(OC(=O)N(CCCl)CCCl)cc4CC[C@H]3[C@@H]1CC[C@@H]2OP(=O)(O)O | -12.2% |  |  |
| O=[N+]([O-])O[C@H]1CO[C@H]2[C@@H]1OC[C@H]2O[N+](=O)[O-] | 1.42% |  |  |
| CCCCCCC(=O)CCCCCC/C=C/C[C@@H](O)[C@H](O)[C@@](N)(CO)C(=O)O | -0.716% |  |  |
| COC(=O)C(Cl)C(=O)OC |  | inactive |  |

| SMILES | max response | outcome | Potency |
| --- | --- | --- | --- |
| CCN[C@@H](C)Cc1ccccc1 | -15.1% |  |  |
| COP(=S)(OC)Oc1ccc(S(=O)(=O)N(C)C)cc1 | -6.52% |  |  |
| CC(Cc1ccccc1)N(C)Cc1ccco1 (stereo not given) | -5.17% |  |  |
| CCC(C)C(C)(COC(N)=O)COC(N)=O (stereo not given) |  | inactive |  |
| CC(C)c1cccc(C(C)C)c1O | -6.49% | inactive |  |
| CCN(CC)C(=O)[C@@H]1C=C2c3cccc4[nH]cc(c34)C[C@H]2N(C)C1 |  |  | 80 µM (active) |
| C=CCN1C[C@H](C)N([C@H](c2ccc(C(=O)N(CC)CC)cc2)c2cccc(OC)c2)C[C@H]1C | -3.98% and -24.1% |  |  |
| CCC1(c2ccc(N)cc2)CCC(=O)NC1=O (stereo not given) | 4.46% | inactive |  |
| CC(C)c1c(CN(C)C(C)Cc2ccccc2)n(C)n(-c2ccccc2)c1=O (stereo not given) |  |  | 8.41 µM (active) |
| CCCCC/C=C\C/C=C\C/C=C\C/C=C\CCCC(=O)NCC(=O)O | -7.97% |  |  |
| CC(NC(C)(C)C)C(=O)c1cccc(Cl)c1 (stereo not given) | -3.26% and -3.1% | inactive |  |
| NCCc1ccc(O)cc1 |  | inactive |  |
| O=P1(N(CCCl)CCCl)NCCCO1 (stereo not given) | -27.8% and -15.3% |  |  |
| C[C@]12CC[C@@H]3c4ccc(OC(=O)N(CCCl)CCCl)cc4CC[C@H]3[C@@H]1CC[C@@H]2O |  |  | 29.9 µM (active) |
| COc1cc(CC(C)N)cc(OC)c1OC (stereo not given) | -9.05% |  |  |
| O=C1c2ccccc2C(=O)c2ccccc21 |  | inactive |  |
| CCCOC(=O)c1cncn1C(C)c1ccccc1 (stereo not given) | 1.16% |  |  |
| Nc1ccccc1 |  | inactive |  |
